High-throughput results from PubChem BioAssay.
RORg inh – qHTS for inhibitors of ROR gamma transcriptional activity | Potency, µM (series often up to 53.6 µM), for inactives: at the highest dose activity change, negative = inhibition, actives largely listed as inhibitors | 5.4% of 310,000 active | Drosophila S2 Gal4-RORgamma UAS-luciferase reporter, 20 h; also: potency is read from the fitted curve at half-maximal effect; nearly all actives have a fitted effect of over 60% in size
Target sequence (P51450 whole entry, looked up, the tested form may be a part): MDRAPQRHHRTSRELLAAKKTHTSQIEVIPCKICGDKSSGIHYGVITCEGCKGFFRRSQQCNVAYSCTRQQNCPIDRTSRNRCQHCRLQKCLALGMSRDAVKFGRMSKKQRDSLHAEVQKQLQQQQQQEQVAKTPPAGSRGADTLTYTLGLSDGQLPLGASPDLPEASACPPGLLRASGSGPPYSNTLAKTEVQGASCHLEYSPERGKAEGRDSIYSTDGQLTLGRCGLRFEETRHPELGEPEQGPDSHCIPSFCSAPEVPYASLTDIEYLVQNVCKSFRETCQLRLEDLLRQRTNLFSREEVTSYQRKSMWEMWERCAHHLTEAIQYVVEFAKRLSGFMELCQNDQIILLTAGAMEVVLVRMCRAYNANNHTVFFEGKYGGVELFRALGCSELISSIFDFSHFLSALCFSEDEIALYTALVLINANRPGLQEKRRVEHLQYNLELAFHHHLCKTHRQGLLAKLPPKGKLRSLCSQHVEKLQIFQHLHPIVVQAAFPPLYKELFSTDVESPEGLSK
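Drosophila Schneider cells stably carrying a metallothionein-driven Gal4 DBD–ROR gamma fusion and a UAS-Photinus luciferase reporter were exposed to compound for 1 hr, then induced with copper sulfate (700 uM final) for 20 hr at ambient temperature before luminescence reading.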
TDP1 cell CPT – qHTS for Inhibitors of human tyrosyl-DNA phosphodiesterase 1 (TDP1): qHTS in cells in presence of CPT. chicken DT40 Tdp1-/-;hTDP1 cells + 20 nM CPT, ATP luminescence, 48 h. Potency, µM (highest dose often 46.2 µM), for the others: at the top dose activity change, negative = growth inhibition, usual class: inhibitors. 12% of 420,000 active. AID 686979, 2013; also: potency is read from the fitted curve at half-maximal effect; nearly all actives have a fitted effect of over 55% in size
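Cell growth measured by CellTiter-Glo luminescence after a minimum 48 h, 37 C compound exposure with 20 nM CPT in Tdp1-knockout DT40 cells stably expressing hTDP1, seeded 400/well; qHTS titration format.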
Gal4-VP16 FLuc – VP16 counterscreen qHTS for inhibitors of ROR gamma transcriptional activity; 3.5% of 310,000 active; AID 2546, 2010; Potency, µM (top dose mostly 53.6 µM), without a hit: at the highest dose activity, negative = inhibition, actives largely listed as inhibitors; Drosophila S2 Gal4-VP16 UAS-luciferase, luminescence, 20 h;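 also: Gal4-VP16 expression switched on by copper sulfate through the metallothionein promoter; potency is read from the fitted curve at half-maximal effect; nearly all actives have a fitted effect of over 50% in size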
TDP1 cell noCPT – qHTS for Inhibitors of human tyrosyl-DNA phosphodiesterase 1 (TDP1): qHTS in cells in absence of CPT; DT40 Tdp1-/- hTDP1 cells, no CPT, ATP luminescence, 48 h; Potency, µM (doses to about 46.2 µM), for inactives: top-dose activity change, negative = growth inhibition, usual class: inhibitors; 15% of 420,000 active; AID 686978, 2013; also: potency is read from the fitted curve at half-maximal effect; nearly all actives have a fitted effect of over 55% in size
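No-CPT arm: Tdp1-/-;hTDP1 DT40 cells (400/well) plus compounds, incubated ≥48 hr at 37 °C. Readout CellTiter-Glo luminescence.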
ELG1 repair inh – qHTS screen for small molecules that inhibit ELG1-dependent DNA repair in human embryonic kidney (HEK293T) cells expressing luciferase-tagged ELG1 | HEK293T ELG1-luciferase reporter, luminescence, 16 h; DNA damage induced by 5-fluorouridine | Potency, µM (top dose mostly 46.1 µM), for the others: at the highest dose activity change, negative = inhibition, actives largely listed as inhibitors | AID 504467, 2011 | 2.3% of 330,000 active; also: potency is read from the fitted curve at half-maximal effect; nearly all actives have a fitted effect of over 55% in size
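Reporter activity after DNA damage by 5-fluorouridine is monitored. Compound-treated cells incubate 16 hr at 37 °C, then ONE-Glo is added for 30 min before luminescence reading.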
IL1B secr inh – qHTS for Inhibitors of Inflammasome Signaling: IL-1-beta AlphaLISA Primary Screen; AID 743279, 2014; 4.7% of 360,000 active; activity change, % at 57.5 µM; THP-1 LPS/ATP IL-1B secretion, AlphaLISA, 16 h; stronger effect = lower value; in the data active = activity change below about -50%; inconclusive = mostly about -30% to -49%
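THP-1 cells pretreated 1 hr with compounds (up to 57.5 uM final), then stimulated with LPS (250 ng/mL final) plus ATP (1.25 mM final); secreted IL-1B measured by AlphaLISA after 16 hr, decreased signal indicating inhibition.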
* hit, by the source's call; i = inactive; ? = inconclusive; . = no result shown. Only some compounds are listed: those with a hit (about 21% of all), similar ones and a draw of the others. Unless noted, calls follow the shape of the dose curve; as a rule, active = well fitted curve in the direction sought with a large enough effect; inconclusive = small, poorly fitted or top-dose-only effect, or another doubt; inactive = no such curve, though single readings can be large; an effect the other way counts as inactive or inconclusive. % is scaled to controls: 0 for no effect and ±100 for the full control effect.

SMILES	RORg inh	TDP1 cell CPT	Gal4-VP16 FLuc	TDP1 cell noCPT	ELG1 repair inh	IL1B secr inh
COc1ccnc(CSC(N)=Nc2ccccc2OC)c1	-100.7%	?	?	12.6µM*	22.3%	-10.5
C(=NN=C(NN=Cc1cccs1)NN=Cc1cccs1)c1cccs1	.	5.17µM*	.	2.91µM*	.	-1.3
Cn1nc(-c2ccc(Cl)cc2)c2cc(C(=O)N3CCN(C(=O)c4ccco4)CC3)sc21	34.7%	?	?	?	8.2µM*	-2.9
O=[N+]([O-])c1cccc(C2=N[C@@H](Cc3ccccc3)CO2)c1	18.2%	.	8.7%	.	.	.
CN(c1ccccc1)S(=O)(=O)c1ccc(NC(=O)c2nc(S(C)(=O)=O)ncc2Cl)cc1	6.31µM*	0.651µM*	2.82µM*	0.581µM*	?	-95.6*
COc1ccc(Cc2nnc(NC(=O)CSc3ccccc3)s2)cc1OC	-44.8%	-26.9%	-4.1%	?	-2.7%	6.6
COc1ccccc1C(=O)NC(=S)/C=C1/N(C)c2ccccc2C1(C)C	3.5%	?	2.9%	?	?	?
O=C(Nc1ccccc1)Nc1cccc(-c2cn3cccnc3n2)c1	20.0%	-13.7%	3.8%	?	-6.0%	-13.9
Cc1cc(C)c2c(c1)C(=O)/C(=C/c1ccc(C(=O)O)cc1)CC2	23.1%	-16.0%	-6.3%	-15.1%	?	-13.2
CCOC(=O)c1ccc(NC(=O)Cn2cc3c(n2)CCC(C)C3)cc1 (stereo unspecified)	-12.1%	-1.3%	4.6%	-8.7%	16.6%	27.6
CCOc1ccccc1/C=C/c1onc(C)c1S(=O)(=O)N1CCC(C(=O)NC)CC1	?	?	-12.5%	?	?	27.3
Cc1ccccc1NC(C)C(=O)N/N=C/c1ccccc1OCc1cccc(Br)c1 (stereo unspecified)	-11.5%	?	-1.9%	?	0.0%	?
CCc1cccc(-n2c(C)nc3c(cnn3-c3ccc(Cl)cc3)c2=O)c1	.	5.8µM*	.	4.11µM*	.	.
CCCCN(CCCC)CCNC(=O)CSCc1ccc(C)cc1	0.1%	25.9µM*	-0.2%	20.6µM*	3.2%	-8.7
Cc1cc(C)n2nc3nc(N4CCCC4)nc(-c4ccccc4)c3c2n1	10.6%	-29.4%	-1.4%	?	10.3µM*	-22.9
CNC(=O)COc1coc(CN2CCN(c3ccccc3F)CC2)cc1=O	-9.6%	2.9%	3.0%	29.1%	13.8%	10.6
O=[N+]([O-])/C=C/c1cn(Cc2ccccc2)c2ccccc12	13.6%	18.4µM*	-10.1%	11.6µM*	?	-69.9*
CCOC(=O)c1ccc2ncc3c(-c4ccccc4)nn(-c4ccc(F)c(Cl)c4)c3c2c1	.	-12.1%	.	-1.1%	.	.
CCN(c1ccccc1)S(=O)(=O)c1ccc(NC(=O)c2nc(SC)ncc2Cl)cc1	.	11.6µM*	.	20.6µM*	.	.
Cc1ccc(Nc2nnc(SCC(=O)Nc3cccc(S(=O)(=O)N4CCCCC4)c3)s2)cc1	?	?	5.7%	18.4µM*	-22.0%	-14.5
COc1cc(C(=O)NCCOc2ccc(C)c(C)c2)cc(OC)c1OC	13.4%	-19.3%	-6.4%	-10.8%	?	-5.1
COCC(C)NC(=O)C1=CC(c2ccc3c(c2)OCO3)=NS(=O)(=O)N1C (stereo unspecified)	.	15.6%	.	-5.6%	.	.
Cc1nc2cc(NCc3nc4ccccc4n3Cc3ccccc3)ccc2n1C	-67.5%	23.1µM*	-24.1%	?	?	-82.7*
